In a collection of fitness landscapes (doi:10.1126/science.1257360) one finds enrichment ratio data, which are given here for 153 variants.

The chains are these.
B1: PhoQ; a variant is named by its letters at X, in order, P23837 (parent)
chain: MKKLLRLFFPLSLRVRFLLATAAVVLVLSLAYGMVALIGYSVSFDKTTFRLLRGESNLFYTLAKWENNKLHVELPENIDKQSPTMTLIYDENGQLLWAQRDVPWLMKMIQPDWLKSNGFHEIEADVNDTSLLLSGDHSIQQQLQEVREDDDDAEMTHSVAVNVYPATSRMPKLTIVVVDTIPVELKSSYMVWSWFIYVLSANLLLVIPLLWVAAWWSLRPIEALAKEVRELEEHNRELLNPATTRELTSLVRNLNRLLKSERERYDKYRTTLTDLTHSLKTPLXXLQXXLRSLRSEKMSVSDAEPVMLEQISRISQQIGYYLHRASMRGGTLLSRELHPVAPLLDNLTSALNKVYQRKGVNISLDISPEISFVGEQNDFVEVMGNVLDNACKYCLEFVEISARQTDEHLYIVVEDDGPGIPLSKREVIFDRGQRVDTLRPGQGVGLAVAREITEQYEGKIVAGESMLGGARMEVIFGRQHSAPKDE

In all, about 140,000 sequences were measured (“enrichment ratio after two sorts for PhoP signalling”: median about 0, highest 2% from about 11 on). The sample as a whole holds a higher share of the highest values than the screen did.

In the assay the parent is B1. Briefly: enrichment ratio after two sorts for PhoP signalling (ratio (wild type AVST 3.29)); higher = more functional. The settings on record: with PhoP (E. coli).
Consider NALQ, for which the enrichment ratio was ≤ 0.25.

With TACN, the enrichment ratio came out at 13.

With NALL, the enrichment ratio is 5.99.

Regarding PICT, the enrichment ratio was ≤ 0.25.

Turning to DTQQ, the enrichment ratio was ≤ 0.25.

VDFR: the enrichment ratio is ≤ 0.25.

Regarding SNNF, the enrichment ratio worked out at 6.15.

As to GFIP, the enrichment ratio is ≤ 0.25.

Take GLMF: the enrichment ratio was 1.04.

Regarding FESF, the enrichment ratio is ≤ 0.25.

Consider AAEK, for which the enrichment ratio was ≤ 0.25.

In the case of QIFT, the enrichment ratio was ≤ 0.25.

As to TALS, the enrichment ratio was 10.9.

As to TALN, the enrichment ratio worked out at 18.9.

Regarding TALT, the enrichment ratio was determined as 9.61.

In the case of TAQN, the enrichment ratio is ≤ 0.25.

For the variant EALN, the enrichment ratio is ≤ 0.25.

Regarding IALC, the enrichment ratio amounted to 1.46.

For the variant TALC, the enrichment ratio is 20.9.

With KALC, the enrichment ratio was ≤ 0.25.

Consider TALA, for which the enrichment ratio stood at 13.8.

As for MHGF, the enrichment ratio is ≤ 0.25.

YMMK: the enrichment ratio was ≤ 0.25.

Turning to QQSN, the enrichment ratio is ≤ 0.25.

With NNFF, the enrichment ratio was ≤ 0.25.

For the variant VDVG, the enrichment ratio was ≤ 0.25.

FFRS: the enrichment ratio was ≤ 0.25.

As for FHDF, the enrichment ratio is ≤ 0.25.

As for MQYS, the enrichment ratio was 6.75.

QTFE: the enrichment ratio is ≤ 0.25.

Consider SEKM, for which the enrichment ratio was ≤ 0.25.

Regarding TANR, the enrichment ratio was ≤ 0.25.

For the variant KSAA, the enrichment ratio is ≤ 0.25.

On to ASAS, for which the enrichment ratio came out at 15.3.

As to ASAA, the enrichment ratio turned out to be 13.4.

As for ASRY, the enrichment ratio is ≤ 0.25.

For the variant ASAI, the enrichment ratio came out at 13.2.

Take ASAG: the enrichment ratio came out at 7.21.

As for ASAD, the enrichment ratio was ≤ 0.25.

With ASYY, the enrichment ratio was ≤ 0.25.

Regarding ASAT, the enrichment ratio amounted to 10.1.

For IFDK, the enrichment ratio is ≤ 0.25.

WHPD: the enrichment ratio was ≤ 0.25.

With CLCS, the enrichment ratio is ≤ 0.25.

For RQQL, the enrichment ratio was ≤ 0.25.

Regarding HTYY, the enrichment ratio was ≤ 0.25.

As for MEAY, the enrichment ratio is 13.

Turning to MKYY, the enrichment ratio is ≤ 0.25.

As to MEYY, the enrichment ratio came out at 18.8.

MTYY: the enrichment ratio came to 0.96.

Regarding STYY, the enrichment ratio was ≤ 0.25.

QEYY: the enrichment ratio is 17.4.

On to RGYY, for which the enrichment ratio was ≤ 0.25.

For the variant NGYY, the enrichment ratio was ≤ 0.25.

In the case of MKAY, the enrichment ratio was ≤ 0.25.

With QIYY, the enrichment ratio is ≤ 0.25.

In the case of TGYY, the enrichment ratio was 22.5.

As to MEYI, the enrichment ratio was 11.

Consider NFDN, for which the enrichment ratio is ≤ 0.25.

As for RTPI, the enrichment ratio is ≤ 0.25.

Take RQSW: the enrichment ratio is ≤ 0.25.

In the case of IMCF, the enrichment ratio is ≤ 0.25.

As to EDGY, the enrichment ratio is ≤ 0.25.

For SVTR, the enrichment ratio came out at 8.52.

In the case of SVSF, the enrichment ratio worked out at 12.6.

SVAE: the enrichment ratio was found to be 13.4.

Turning to SVAV, the enrichment ratio came to 7.92.

In the case of SVHF, the enrichment ratio was ≤ 0.25.

As for SVHQ, the enrichment ratio is ≤ 0.25.

With SVSR, the enrichment ratio was determined as 6.38.

With SVGR, the enrichment ratio is 1.46.

For KFAE, the enrichment ratio was ≤ 0.25.

As for SVHP, the enrichment ratio was ≤ 0.25.

As for SVSQ, the enrichment ratio was found to be 13.4.

With SVMR, the enrichment ratio worked out at 12.6.

As to WQKA, the enrichment ratio is ≤ 0.25.

ARFL: the enrichment ratio was ≤ 0.25.

For KVIR, the enrichment ratio is ≤ 0.25.

For the variant ADCI, the enrichment ratio is ≤ 0.25.

In the case of PPMF, the enrichment ratio is ≤ 0.25.

Take RIFK: the enrichment ratio amounted to 1.58.

On to NEIH, for which the enrichment ratio is ≤ 0.25.

Consider TNDC, for which the enrichment ratio was ≤ 0.25.

MKCG: the enrichment ratio was ≤ 0.25.

On to SVTS, for which the enrichment ratio came out at 7.51.

In the case of SVVG, the enrichment ratio was found to be 6.29.

Take SVPA: the enrichment ratio is ≤ 0.25.

As for SVLY, the enrichment ratio was found to be 0.677.

In the case of SVTI, the enrichment ratio stood at 12.

Regarding SVTG, the enrichment ratio was determined as 13.5.

Take SVHG: the enrichment ratio was ≤ 0.25.

As to SVVA, the enrichment ratio worked out at 1.32.

On to SVPM, for which the enrichment ratio was 7.47.

Take SVWM: the enrichment ratio is ≤ 0.25.

For the variant SVTK, the enrichment ratio was found to be 11.9.

In the case of SVTM, the enrichment ratio stood at 14.7.

Consider GRAK, for which the enrichment ratio is ≤ 0.25.

For the variant PILY, the enrichment ratio is ≤ 0.25.

Take EHER: the enrichment ratio was ≤ 0.25.

For the variant QSNR, the enrichment ratio is ≤ 0.25.

Take PYGV: the enrichment ratio is ≤ 0.25.

Consider SGYP, for which the enrichment ratio is ≤ 0.25.

As for IIGH, the enrichment ratio was ≤ 0.25.

With RDSD, the enrichment ratio is ≤ 0.25.

Turning to SVMH, the enrichment ratio was determined as 22.9.

As to NVAH, the enrichment ratio was ≤ 0.25.

For the variant SVMG, the enrichment ratio was found to be 5.71.

NVCC: the enrichment ratio is ≤ 0.25.

Regarding KFSG, the enrichment ratio was ≤ 0.25.

Turning to SVTC, the enrichment ratio stood at 3.84.

SDSG: the enrichment ratio is 0.62.

For SVAH, the enrichment ratio turned out to be 12.7.

Turning to SVWR, the enrichment ratio is ≤ 0.25.

Turning to KFAH, the enrichment ratio is ≤ 0.25.

Consider SVCC, for which the enrichment ratio is 16.1.

As to SVSG, the enrichment ratio was found to be 13.4.

With RVAP, the enrichment ratio was ≤ 0.25.

For the variant WQNE, the enrichment ratio is ≤ 0.25.

For LLNR, the enrichment ratio is ≤ 0.25.

TAVV: the enrichment ratio stood at 1.05.

As for ARNK, the enrichment ratio is ≤ 0.25.

QMLS: the enrichment ratio is ≤ 0.25.

Take SVSK: the enrichment ratio is 12.7.

Consider SVCI, for which the enrichment ratio turned out to be 10.4.

With SVCS, the enrichment ratio stood at 8.61.

As to LCNG, the enrichment ratio was ≤ 0.25.

Turning to SVNG, the enrichment ratio came to 12.5.

As to SVNH, the enrichment ratio was determined as 3.33.

As to SVPI, the enrichment ratio is 5.93.

Consider SVCG, for which the enrichment ratio came out at 13.3.

Regarding SVTH, the enrichment ratio is 11.9.

As for PVNG, the enrichment ratio is ≤ 0.25.

With SVWI, the enrichment ratio is ≤ 0.25.

SVSH: the enrichment ratio came out at 10.5.

As to KLIS, the enrichment ratio is ≤ 0.25.

With NRHS, the enrichment ratio was ≤ 0.25.

Take GGDF: the enrichment ratio is ≤ 0.25.

With FHQD, the enrichment ratio was ≤ 0.25.

With IWVM, the enrichment ratio is ≤ 0.25.

In the case of HEVP, the enrichment ratio is ≤ 0.25.

On to SVMV, for which the enrichment ratio is 9.33.

As for KFCH, the enrichment ratio is ≤ 0.25.

As to SQSF, the enrichment ratio turned out to be 7.01.

As to SVMS, the enrichment ratio stood at 8.47.

As to SVMQ, the enrichment ratio came to 15.2.

In the case of SLSF, the enrichment ratio came out at 11.7.

Take SVCH: the enrichment ratio turned out to be 12.5.

Consider SVCF, for which the enrichment ratio was 4.45.

For SRSF, the enrichment ratio was ≤ 0.25.

With MQII, the enrichment ratio was ≤ 0.25.

Regarding RDEG, the enrichment ratio was ≤ 0.25.

Turning to FSHY, the enrichment ratio was ≤ 0.25.

Consider TALR, for which the enrichment ratio amounted to 3.62.
